# The list is not random: actives were taken first. Their share in the collection is about 9.2%.
# NPC1 promoter act = activators of NPC1 promoter. Huh7 NPC1 promoter luciferase reporter, 24 h. Potency, µM (top dose mostly 9.22 µM), for inactives: top-dose activation, usual class: activators. AID 485313. 320,000 tested, 2.4% active; further: % of control where 0% means no effect; nearly all actives have a fitted effect of over 60% in size
#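 Luminescence read-out of NPC1 promoter-driven luciferase in stably transfected Huh7 cells; compounds delivered in DMSO and left 24 h at 37C, 5% CO2, qHTS titration format.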
# FLuc counter = firefly luciferase modulation, counter-screen for miR-21 project; purified FLuc, Km substrates, luminescence inhibition; Potency, µM (series often up to 57.5 µM), inactives show at the highest dose activity change, negative = inhibition, most hits filed as inhibitors; 360,000 tested, 6.9% active;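 further: plate controls were vehicle for no effect and reference inhibitor for full effect; nearly all actives have a fitted effect of over 55% in size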
#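 Purified P. pyralis luciferase, 10 nM final, with Km-level 10 uM D-luciferin and 10 uM ATP in 50 mM Tris acetate pH 7.5, 10 mM Mg acetate, 0.01% Tween-20, 0.05% BSA; 6-point qHTS titration about 60 µM downward; luminescence read.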
# ELG1 DNA repair = ELG1-dependent DNA repair inhibition. HEK293T ELG1-luciferase reporter, luminescence, 16 h; DNA damage induced by 5-fluorouridine. Potency, µM (top dose mostly 46.1 µM), for the others: top-dose activity change, negative = inhibition, actives largely listed as inhibitors. 330,000 tested, 2.3% active; further: on the % scale 0 is the no-effect control and ±100 the full control effect; nearly all actives have a fitted effect of over 55% in size
#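 Step one: seed 2,000 cells per well. Step two: pin-transfer compound or DMSO alongside 5-fluorouridine. Step three: incubate 16 hr, 37 °C, 5% CO2. Step four: add ONE-Glo, wait 30 min, read luminescence.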
# ELG1 genotox = induces genotoxicity in HEK293T cells with luciferase-tagged ELG1; HEK293T ELG1-luciferase reporter, luminescence, 16 h; Potency, µM (titrated, usually from 46 µM), for the others: at the top dose activity change, positive = activation, hits mostly activators; 330,000 tested, 1.3% active; further: % of control where 0% means no effect; nearly all actives have a fitted effect of over 60% in size
#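 HEK293T cells expressing luciferase-tagged ELG1 were exposed to compound or DMSO vehicle for 16 hr at 37 °C and 5% CO2. Luciferase activity was then measured with ONE-Glo after 30 min at room temperature.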
# Rab9 prom act = activators of Rab9 promoter; Huh7 Rab9 promoter-luciferase reporter, luminescence, 24 h; Potency, µM (titrated, usually from 9.22 µM), for inactives: at the highest dose activation, negative = inhibition, usual class: activators; 320,000 tested, 2.8% active; further: % of control where 0% means no effect; nearly all actives have a fitted effect of over 60% in size
#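 Huh7 cells stably carrying a Rab9 promoter-luciferase reporter, 1500 cells per well in OP-MEM I with 10% FBS, treated with compound 24 hours at 37C. Luciferase activity read by luminescence after 10 minutes with Amplite reagent.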
# SMN2 splice enh = enhancers of SMN2 splice variant expression; HEK293 SMN2-luciferase splicing reporter, luminescence, 30-36 h; Potency, µM (series often up to 46.1 µM), without a hit: at the highest dose activity change, positive = activation, most hits filed as activators; 210,000 tested, 2.8% active; AID 1458; further: % of control where 0% means no effect; nearly all actives have a fitted effect of over 55% in size
#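 qHTS luciferase splicing reporter: luminescence rises when SMN2 exon 7 is included in transfected HEK293 cells. Compound exposure lasted 30-36 h at 37C, with 4.5 mM final sodium butyrate as control, followed by a ONE-Glo read.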
# ELG1 FLuc counter = luciferase inhibition in cell-free luciferin readout for ELG1 hits | shares compounds with ELG1 DNA repair | cell-free firefly luciferase luminescence counter-screen, ViewLux | Potency, µM (titrated, usually from 46.1 µM), inactives show at the highest dose activity change, negative = inhibition, most hits filed as inhibitors | 350 tested, 3% active | AID 624247; further: on the % scale 0 is the no-effect control and ±100 the full control effect
# ELG1-Luc inh = inhibits ELG1-dependent DNA repair in HEK293T cells, confirmed. HEK293T ELG1-luciferase levels, luminescence; cells co-treated with 5-fluorouridine. shares compounds with ELG1 DNA repair. Potency, µM (top dose mostly 46.1 µM), for inactives: at the highest dose activity change, negative = inhibition, actives largely listed as inhibitors. 670 tested, 68% active. AID 624248; further: on the % scale 0 is the no-effect control and ±100 the full control effect; nearly all actives have a fitted effect of over 55% in size
# ELG1-Luc MMS = confirmation of human ELG1 repair inhibitors, MMS stimulated; Potency, µM (series often up to 46.1 µM), without a hit: at the highest dose activity change, negative = inhibition, usual class: inhibitors; shares compounds with ELG1 DNA repair; HEK293T luciferase-tagged ELG1 level, MMS stimulated; AID 624249; 670 tested, 53% active; further: on the % scale 0 is the no-effect control and ±100 the full control effect; nearly all actives have a fitted effect of over 60% in size
# ELG1 5-FU = confirmation of ELG1 repair inhibitors: viability with 5FU; 670 tested, under 10 active; cell viability with 5-FU, ELG1-dependent repair; shares compounds with ELG1 DNA repair; Potency, µM (series often up to 46.1 µM), for inactives: at the highest dose activity change, negative = viability loss, hits mostly cytotoxic; AID 624250;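 further: ELG1-luc HEK293T cells cotreated with 5-fluorouridine at 10 µM final; viability measured 16 h after compound addition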
# ELG1 MMS viab = confirmation of ELG1 repair inhibitors: viability with MMS; shares compounds with ELG1 DNA repair; Cell viability with MMS, ELG1-dependent DNA repair; Potency, µM (top dose mostly 46.1 µM), inactives show at the highest dose activity change, negative = viability loss, hits mostly cytotoxic; 670 tested, 33% active; AID 624251;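 further: ELG1-luc HEK293T cells co-treated with 10 µM MMS; viability read 16 h after compound addition; on the % scale 0 is the no-effect control and ±100 the full control effect; nearly all actives have a fitted effect of over 60% in size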
# Cell viab unstim = unstimulated viability counter-screen for ELG1 repair hits; 900 tested, 8% active; shares compounds with ELG1 DNA repair; Potency, µM (highest dose often 45.9 µM), without a hit: top-dose activity change, negative = loss of viability, actives largely listed as cytotoxic; AID 624252; cell viability counter-screen, unstimulated, luminescence;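 further: compound exposure lasted 16 hours before reading; on the % scale 0 is the no-effect control and ±100 the full control effect; nearly all actives have a fitted effect of over 55% in size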
# FLuc enzyme = firefly luciferase inhibition counter-screen; shares compounds with ELG1 DNA repair; purified firefly luciferase, luminescence counter-screen; Potency, µM (titrated, usually from 57.5 µM), for the others: top-dose activity, negative = inhibition, hits mostly inhibitors; 350 tested, 10% active; further: on the % scale 0 is the no-effect control and ±100 the full control effect
# * hit, by the source's call; ? = inconclusive; · = not tested or not shown; [ ] = dose if it differs, or a comment. The call rests on the fitted dose curve; in most records, active means well fitted curve in the direction sought with a large enough effect; inconclusive means small, poorly fitted or top-dose-only effect, or another doubt; inactive means no such curve, though single readings can be large; an effect the other way counts as inactive or inconclusive. Potency means the concentration at half of the fitted maximal effect.
SMILES,NPC1 promoter act,FLuc counter,ELG1 DNA repair,ELG1 genotox,Rab9 prom act,SMN2 splice enh,ELG1-Luc inh,ELG1-Luc MMS,ELG1 5-FU,ELG1 MMS viab,Cell viab unstim,others
COc1ccc(NC(=O)N2CCc3nc(-c4ccc(OC)cc4C)c4c(c3C2)CO[C@@H](c2ccccc2)C4)cc1,·,·,·,·,·,4%[9.22 µM],·,·,·,·,·,
COc1ccc(-c2cc(C(=O)N(C)Cc3nc4ccccc4c(=O)[nH]3)c3ccccc3n2)cc1OC,·,·,2.3µM*,-4%,·,·,2.5µM*,7.1µM*,?,8.9µM*,?,
COc1ccc(CCc2nnc(CCC(=O)N(C)Cc3ccnc4ccccc34)o2)cc1,-16%,-16%,?,-2%,-21%,·,?,7.1µM*,-7%,6.3µM*,?,
CCCC(=O)Nc1cccc(-c2nc3ccccc3o2)c1,5%,?,-8%,-1%,10%,34%,·,·,·,·,·,
COc1ccc(C[C@H](N)C(=O)N[C@H]2[C@@H](O)[C@H](n3cnc4c(N(C)C)ncnc43)O[C@@H]2CO)cc1,-36%,4%,2.5µM*,-58%,-46%,·,3.1µM*,1.6µM*,?,2.2µM*,2.2µM*,
COc1ccc(S(=O)(=O)NCc2ccncc2)cc1NC(=O)c1ccc(Cl)cc1,-8%,-2%,?,-6%,-8%,·,18µM*,?,-3%,?,?,ELG1 FLuc counter=9%;FLuc enzyme=-2%
COc1ccc2cc3c(N)nn(C(=O)c4ccc(Cl)c([N+](=O)[O-])c4)c3nc2c1,20%,1%,1.6µM*,-14%,0%,-6%,3.5µM*,7.9µM*,5%,7%,7%,
CCc1ccc(OCC(=O)Nc2ccc(-c3nc4ccccc4o3)c(O)c2)cc1,2µM*,10%,?,?,3.5µM*,?,·,·,·,·,-2%,ELG1 FLuc counter=15%;FLuc enzyme=1%
O=C(NCc1cccnc1)c1ccc(NC(=O)c2ccc(Br)cc2)cc1,-11%,-4%,2.3µM*,17%,-23%,·,-10%,0.025µM*,5%,0.025µM*,-1%,
COC(=O)N/N=C(\C)c1ccco1,-2%,-2%,0%,-9%,3%,-1%,·,·,·,·,·,
Cc1cc(C(=O)OCC(=O)NCc2ccco2)c(C)n1-c1ccc(F)cc1,-19%,-19%,5%,-4%,-18%,-13%,·,·,·,·,·,
CC1=C(C(=O)OCc2ccc3c(c2)OCO3)C(c2ccccc2OCc2ccccc2)NC(=O)N1 (configuration not stated),7%,-1%,16µM*,-31%,0%,-24%,22µM*,?,1%,-12%,?,ELG1 FLuc counter=-7%;FLuc enzyme=-8%
C/C(=C\c1ccccc1)C(=O)NCc1ccco1,10%,?,?,?,?,29%,·,·,·,·,·,
Cc1ccc(C)c(N2CCN(S(=O)(=O)c3cc(-c4cc(C)no4)ccc3C)CC2)c1,·,-6%,·,·,·,·,·,·,·,·,·,
CCCOC(=O)CSc1nc(N2CCOCC2)c2c(c1C#N)CC(C)(C)OC2,0%,-1%,?,-8%,-7%,·,·,·,·,·,·,
CC(c1nc2ccccc2c(=O)[nH]1)N1CCCN(S(=O)(=O)c2ccc(F)cc2)CC1 (configuration not stated),-1%,7%,?,-3%,-9%,·,·,·,·,·,·,
O=C(Nc1ccc(F)cc1)N(CCCN1CCOCC1)Cc1cc2cc3c(cc2[nH]c1=O)OCO3,-4%,3%,-9%,15%,1%,-35%,?,21%,9%,-8%,?,ELG1 FLuc counter=34%;FLuc enzyme=-9%
O=c1c(C(c2nnnn2C2CCCCC2)N2CCCCC2)coc2ccc(Cl)cc12 (configuration not stated),-2%,5%,16%,1%,-10%,15%,·,·,·,·,·,
COc1cc(/C=C/c2nc(N)nc(-c3ccccc3O)n2)cc(OC)c1OC,-2%,-12%,2.9µM*,-1%,0%,7%,2.2µM*,7.1µM*,-4%,?,?,
COc1ccc(/C=C2\SC(=S)N(c3cccnc3)C2=O)cc1,3%,6%,1%,4%,3%,·,·,·,·,·,·,
CN(c1ccccc1C(=O)Nc1ccc2c(c1)OCO2)S(C)(=O)=O,-2%,-5%,-6%,1%,-3%,-4%,·,·,·,·,·,
O=C(O)CCCNC(=O)c1cccc(C(=O)NCCCC(=O)O)n1,-4%,1%,-8%,0%,-6%,1%,·,·,·,·,·,
CCN1CCCC1CNC(=O)c1cc2c(C)nc3ccccc3c2o1 (configuration not stated),1%,-2%,-1%,11%,-17%,-10%,·,·,·,·,·,
COc1ccc(S(=O)(=O)NC(CC(=O)NCCc2ccc(OC)c(OC)c2)C(C)C)cc1 (configuration not stated),4%,-1%,16%,0%,-5%,-4%,·,·,·,·,·,
Cc1ccc(NC(=O)Cn2c(=O)c(C)nc3ccccc32)cc1,-1%,-1%,8%,2%,-2%,5%,·,·,·,·,·,
COCc1ccc(-c2c(-c3cc(OC)cc(OC)c3)oc(=O)c3cc(OC)c(OC)cc23)cc1,19%,?,0.58µM*,0%,-2%,·,5µM*,4%,?,-2%,?,ELG1 FLuc counter=32%;FLuc enzyme=?
Cn1nc(-c2ccc(C(=O)NCCO)cc2)c2ccccc2c1=O,2%,-4%,?,3%,-2%,·,·,·,·,·,·,
Cn1nc(-c2ccccc2)c(CO)c1Oc1ccc(F)cc1,1%,2%,7%,-1%,4%,-20%,·,·,·,·,·,
